Source: PubChem BioAssay (National Center for Advancing Translational Sciences (NCATS))
ELG1 genotoxic – genotoxicity induction in ELG1-luciferase HEK293T cells; actives 1.3% (n = 330,000); Potency, µM (series often up to 46 µM), without a hit: at the top dose activity change, positive = activation, most hits filed as activators; HEK293T ELG1-luciferase reporter, luminescence, 16 h; also: % of control where 0% means no effect; nearly all actives have a fitted effect of over 60% in size
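Genotoxic stress is detected as increased luminescence from luciferase-tagged ELG1 in HEK293T cells, measured with ONE-Glo after a 16 hr treatment at 37 °C.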
FLuc counter – counter-screen for miR-21 project: firefly luciferase inhibitors or activators; P08659; AID 588342; actives 6.9% (n = 360,000); Potency, µM (highest dose often 57.5 µM), for inactives: at the highest dose activity change, negative = inhibition, usual class: inhibitors; purified FLuc, Km substrates, luminescence inhibition;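 also: plate controls were vehicle for no effect and reference inhibitor for full effect; nearly all actives have a fitted effect of over 55% in size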
Target sequence (P08659 whole entry, looked up): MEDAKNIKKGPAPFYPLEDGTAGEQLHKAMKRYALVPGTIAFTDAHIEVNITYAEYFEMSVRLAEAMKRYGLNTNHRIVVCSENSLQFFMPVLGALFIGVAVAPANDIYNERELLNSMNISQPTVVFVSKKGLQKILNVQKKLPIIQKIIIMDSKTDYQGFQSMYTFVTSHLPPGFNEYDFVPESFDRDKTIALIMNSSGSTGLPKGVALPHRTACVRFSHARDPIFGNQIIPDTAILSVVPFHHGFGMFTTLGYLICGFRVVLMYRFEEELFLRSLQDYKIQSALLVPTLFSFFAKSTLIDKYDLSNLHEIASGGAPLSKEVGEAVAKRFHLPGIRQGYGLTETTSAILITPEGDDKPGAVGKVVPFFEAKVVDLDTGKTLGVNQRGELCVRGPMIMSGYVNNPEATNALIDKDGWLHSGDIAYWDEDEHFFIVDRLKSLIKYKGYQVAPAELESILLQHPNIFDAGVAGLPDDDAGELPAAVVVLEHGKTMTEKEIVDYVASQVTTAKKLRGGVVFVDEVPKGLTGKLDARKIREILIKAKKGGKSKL
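Biochemical qHTS of compounds, final roughly 60 µM downward over six points, against 10 nM purified firefly luciferase using Km concentrations of substrates (10 uM D-luciferin, 10 uM ATP) in Tris acetate pH 7.5 buffer; luminescence output.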
SMN2 splice enh – increases expression of the SMN2 splice variant | HEK293 SMN2-luciferase splicing reporter, luminescence, 30-36 h | Potency, µM (highest dose often 46.1 µM), for inactives: at the top dose activity change, positive = activation, actives largely listed as activators | actives 2.8% (n = 210,000) | AID 1458; also: % of control where 0% means no effect; nearly all actives have a fitted effect of over 55% in size
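HEK293 cells carry an SMN2 […]–luciferase reporter in which exon 7 inclusion puts luciferase in frame. Cells were plated 10-12 h before compound addition, then incubated 30-36 h at 37C. ONE-Glo luminescence was read; sodium butyrate at 4.5 mM final served as control.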
NPC1 prom act – activates the NPC1 promoter. Huh7 NPC1 promoter luciferase reporter, 24 h. Potency, µM (highest dose often 9.22 µM), without a hit: top-dose activation, most hits filed as activators. actives 2.4% (n = 320,000). AID 485313; also: % of control where 0% means no effect; nearly all actives have a fitted effect of over 60% in size
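Luciferase expression driven by the NPC1 promoter was measured in stably transfected Huh7 cells after a 24 h compound incubation, using a luciferase reagent and a luminescence read.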
Luc counter – Kinase-Glo luciferase inhibition (counter-screen). Q27757. Kinase-Glo luciferase, ATP luminescence, 8 min. Potency, µM (doses to about 38.3 µM), without a hit: at the top dose activity change, negative = inhibition, usual class: inhibitors. actives 0.28% (n = 200,000). AID 1379; also: % is scaled to controls: 0 for no effect and ±100 for the full control effect; nearly all actives have a fitted effect of over 60% in size
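Recombinant Kinase-Glo luciferase, 10 uM ATP (linear range), luciferin; imidazole pH 7.2 / KCl / MgCl2 / Tween / BSA buffer; 8 min RT; luminescence.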
Rab9 promoter act – activates the Rab9 promoter; Huh7 Rab9 promoter-luciferase reporter, luminescence, 24 h; Potency, µM (highest dose often 9.22 µM), for inactives: at the highest dose activation, negative = inhibition, actives largely listed as activators; actives 2.8% (n = 320,000); AID 485297; also: % of control where 0% means no effect; nearly all actives have a fitted effect of over 60% in size
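Cell-based reporter: Huh7 stable for Rab9 promoter-driven luciferase, plated in reduced-serum medium with 10% FBS at 1500 cells/well, compound-treated 24 h at 37 °C, luminescence read after 10 min reagent.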
The depositor's hits bear a star; u = inconclusive; x = no result given; [ ] = remark or other dose. This is a sample that favours compounds with a hit; in the whole collection about 7.5% have one here. Calls follow the shape of the dose curve; as a rule, active = well fitted curve in the direction sought with a large enough effect; inconclusive = small, poorly fitted or top-dose-only effect, or another doubt; inactive = no such curve, though single readings can be large; an effect the other way counts as inactive or inconclusive. Potency is read from the fitted curve at half-maximal effect.

SMILES	ELG1 genotoxic	FLuc counter	SMN2 splice enh	NPC1 prom act	Luc counter	Rab9 promoter act
Cc1nn2c(-c3ccccc3)nnc2c2ccccc12	u	19µM*	5.62µM*	u	-6.7%	u
Cc1ccc(C(=O)NC2(O)C(=O)c3ccccc3C2=O)cc1C	-1.7%	2.39µM*	x	-2.7%	x	-2.3%
COc1ccccc1C(=O)NNC(=O)c1ccc(Br)o1	u	16.9µM*	x	u	x	20.1%
O=C(Nc1ccc(NC(=O)c2cccs2)cc1)c1cccs1	u	-1.1%	x	u	x	u
COc1ccc(/C=C/C=N/NC(=O)COc2ccc(OC)cc2)cc1	1.0%	4.78µM*	22.8%	13.1%	-3.5%	19.3%
COc1ccc(OCCOCCOc2ccc(C)cc2[N+](=O)[O-])cc1	-0.3%	u	2.1%	-0.2%	0.8%	-6.2%
Cc1cccc(-n2c(C)cc(C=C(C#N)C#N)c2C)c1	2.6%	1.2%	-15.2%	-1.1%	0.8%	-0.7%
CC(C)(C)C(=O)Nc1ccc(NC(=O)c2ccco2)nc1	u	0.169µM*	x	-34.4%	x	-39.4%
O=C(c1c(Cl)nc2sccn12)N(C(=O)c1c(Cl)nc2sccn12)c1ccc(Cl)cn1	3.66µM*	-13.3%	12.6µM*	15.0%	3.0%	17.9%
COc1cccc(N2CCN(C(=O)c3ccc4nc(N5CCCCC5)sc4c3)CC2)c1	u	19µM*	-21.5%	u	2.3%	u
O=C(O)c1cc(NC(=O)c2ccc(Br)cc2)cc(NC(=O)c2ccc(Br)cc2)c1	-4.8%	21.3µM*	x	-6.3%	x	14.3%
COc1ccc(-n2c(=O)c3c4c(sc3n(Cc3ccc(F)cc3)c2=O)CCCC4)c(OC)c1	x	0.4%	-9.9%	x	x	x
CCOC(=O)c1[nH]c(C)c(C(=O)OCc2ccc(C)cc2)c1C	-0.3%	1.1%	x	-4.6%	x	-0.3%
CCCN=C(C)c1c(-c2ccccc2)[nH]n(-c2nc3ccccc3s2)c1=O	-12.5%	u	-34.4%	u	20.4%	26.3%
CN(C)CCSc1nnc(-c2ccccc2)o1	13µM*	u	10µM*	23.7%	-0.8%	29.5%
CCc1ccc(C(=O)c2cn(CC(=O)NCc3ccc(C)cc3)c3nc(C)ccc3c2=O)cc1	x	-5.9%	x	x	x	x
O=C(Nc1ccc([N+](=O)[O-])cc1)c1cn(-c2ccccc2)nc1-c1cc2ccccc2o1	u	4.0%	2.1%	-1.3%	2.6%	-1.8%
NC(=O)[C@@H]1CCCN1C(=O)c1ccc2nc(Cc3cccc(Cl)c3)oc2c1	7.9%	-1.6%	x	-3.6%	x	-0.7%
CSc1nnc(-c2ccccc2SC)o1	3.0%	-7.3%	-0.1%	0.8%	-1.5%	1.4%
Cc1ccc(Cn2nc(C)c(NC(=O)c3noc4c3CCCCC4)c2C)cc1	-7.6%	1.7%	-32.6%	-0.9%	-3.0%	1.0%
COC(=O)c1ccc(NC(=O)n2ncc3c(C)cccc32)cc1	x	-1.3%	x	x	x	x
Cc1ccn2c(CNCC3OCCc4ccccc43)c(C(=O)N3CCCCCC3)nc2c1 (stereo unspecified)	-4.9%	2.9%	x	1.4%	x	-2.5%
CCOC(=O)c1[nH]c(C)c(CCC(=O)Nc2ccccc2C(=O)OC)c1C	x	0.4%	x	x	x	x
COc1ccccc1CNc1nc2ccccc2c2nc(-c3cccnc3)nn12	x	-9.1%	-1.2%	x	x	x
CC1=NN(C(N)=S)C(=O)C1N=Nc1ccc(Cl)cc1 (stereo unspecified)	7.3µM*	3.38µM*	x	3.98µM*	x	3.98µM*
SMILES	ELG1 genotoxic	FLuc counter	SMN2 splice enh	NPC1 prom act	Luc counter	Rab9 promoter act
CC(C)NC(=O)N1CCN(S(=O)(=O)c2ccc3c(ccn3C)c2)CC1	x	0.1%	x	x	x	x
c1ccc(Oc2cc(-c3ccccc3)ncn2)cc1	u	15.1µM*	u	u	-4.0%	u
Cc1cccc(NC(=O)c2cccc(N3C(=O)CCC3=O)c2)c1	-1.4%	0.7%	x	3.0%	x	0.2%
c1ccc(-c2cc(-c3nnc4n3N=C(c3ccc5ccccc5c3)CS4)[nH]n2)cc1	u	u	11.2µM*	1.6%	-1.1%	-0.3%
O=C(NCc1ccco1)c1cc2cc(Br)ccc2o1	10.0%	16.9µM*	x	21.7%	x	u
O=C(NCCCCNC(=O)c1ccc(F)cc1)c1ccc(F)cc1	3.4%	1.1%	x	-2.9%	x	3.0%
COc1cc(CNc2ccc(N3CCCC3)cc2)ccc1OCc1ccccc1F	13.0%	u	17.8µM*	12.6%	-21.2%	19.3%
CCOc1ccc(CNC(=O)c2ccc(NC(=O)N3CCSc4ncccc43)cc2)cc1OC	x	2.5%	x	x	x	x
O=[N+]([O-])C1C(c2ccccc2)=NOC1c1ccccc1O (stereo unspecified)	3.6%	4.4%	x	-0.8%	x	10.0%
Nc1nc(N)c(S(=O)(=O)c2ccccc2)c(Nc2ccc(Br)cc2)n1	x	-11.5%	-8.4%	x	x	x
O=C(C[C@H]1C/C=C\CCCCC(=O)OC[C@H]2CCCN2C1=O)N[C@H](CO)Cc1ccccc1	1.7%	x	x	x	x	x
Nc1ccc(NC(=O)NC2CCCCC2)cc1[N+](=O)[O-]	u	-17.7%	x	28.8%	-2.6%	u
N=c1oc2cc(O)ccc2cc1C(=O)Nc1nc2ccccc2s1	6.51µM*	0.19µM*	0.1%	3.98µM*	-4.1%	3.16µM*
O=C(NC(=O)c1ccccc1)C1=C(N2CCCC2)COC1=O	u	u	x	2.24µM*	x	1.26µM*
CCN(CC)S(=O)(=O)c1nnc(NC(=O)c2ccco2)s1	2.2%	26.9µM*	x	8.4%	x	7.8%
O=C(Nc1ccccc1C(=O)NCc1ccco1)Nc1cccc2ccccc12	-3.5%	-20.0%	3.2%	-5.1%	-0.1%	-3.5%
COc1ccc(N(CC(=O)NC2CCCCC2C)S(=O)(=O)c2c(C)nn(C)c2C)cc1 (stereo unspecified)	-3.3%	6.5%	x	-3.0%	x	-3.2%
Cc1ccc(NCc2ccccc2O)cc1C	u	u	17.0%	14.3%	-1.5%	19.6%
Cc1csc(=O)n1CC(=O)OC(C)C(=O)Nc1cccc(Cl)c1 (stereo unspecified)	-0.8%	-0.6%	x	1.0%	x	-6.7%
Cc1ccc(N2C(=O)CSC23C(=O)Nc2ccccc23)cc1F (stereo unspecified)	x	3.6%	x	x	x	x
COc1cccc(/C=C2\SC(=O)N(CC(=O)NC3CCS(=O)(=O)C3)C2=O)c1 (stereo unspecified)	6.1%	16.9µM*	x	-13.6%	x	-0.3%
O=C1/C(=C/C=C/c2ccccc2)Oc2c1ccc(O)c2CN1CCN(CCO)CC1	0.5%	12µM*	x	-3.8%	x	-6.6%
O=C(Nc1ccc(-c2nc3ccccc3[nH]2)cc1)c1ccco1	1.84µM*	4.26µM*	6.31µM*	0.708µM*	u	2.24µM*
